The campaign covered roughly 60,000 compounds. About 210 (0.35%) were called active. This excerpt belongs to a sample that is enriched for actives. Values without a mark were called inactive.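 The calls were made as follows: active = inhibition above the screen-wide mean inhibition plus 3 SD (cut at about 18% in these data); inactive = the rest.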

Results on 65 compounds are retold here after PubChem BioAssay AID604 (The Scripps Research Institute Molecular Screening Center, 2007).

The target of the assay is Rho-associated protein kinase 2 (Homo sapiens) (UniProt O75116). As to the kind of experiment: ROCK2 enzymatic activity blockers – biochemical, high-throughput, luminescence, primary screen (AID 604).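 Also: plate controls were DMSO wells for no effect and Y-27632 control wells after no-enzyme background subtraction for full effect.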 The settings on record: purified ROCK2, Kinase-Glo ATP depletion luminescence; at 6 µM; hits give high values.
Chain of Rho-associated protein kinase 2 (Homo sapiens) (O75116 whole entry, looked up): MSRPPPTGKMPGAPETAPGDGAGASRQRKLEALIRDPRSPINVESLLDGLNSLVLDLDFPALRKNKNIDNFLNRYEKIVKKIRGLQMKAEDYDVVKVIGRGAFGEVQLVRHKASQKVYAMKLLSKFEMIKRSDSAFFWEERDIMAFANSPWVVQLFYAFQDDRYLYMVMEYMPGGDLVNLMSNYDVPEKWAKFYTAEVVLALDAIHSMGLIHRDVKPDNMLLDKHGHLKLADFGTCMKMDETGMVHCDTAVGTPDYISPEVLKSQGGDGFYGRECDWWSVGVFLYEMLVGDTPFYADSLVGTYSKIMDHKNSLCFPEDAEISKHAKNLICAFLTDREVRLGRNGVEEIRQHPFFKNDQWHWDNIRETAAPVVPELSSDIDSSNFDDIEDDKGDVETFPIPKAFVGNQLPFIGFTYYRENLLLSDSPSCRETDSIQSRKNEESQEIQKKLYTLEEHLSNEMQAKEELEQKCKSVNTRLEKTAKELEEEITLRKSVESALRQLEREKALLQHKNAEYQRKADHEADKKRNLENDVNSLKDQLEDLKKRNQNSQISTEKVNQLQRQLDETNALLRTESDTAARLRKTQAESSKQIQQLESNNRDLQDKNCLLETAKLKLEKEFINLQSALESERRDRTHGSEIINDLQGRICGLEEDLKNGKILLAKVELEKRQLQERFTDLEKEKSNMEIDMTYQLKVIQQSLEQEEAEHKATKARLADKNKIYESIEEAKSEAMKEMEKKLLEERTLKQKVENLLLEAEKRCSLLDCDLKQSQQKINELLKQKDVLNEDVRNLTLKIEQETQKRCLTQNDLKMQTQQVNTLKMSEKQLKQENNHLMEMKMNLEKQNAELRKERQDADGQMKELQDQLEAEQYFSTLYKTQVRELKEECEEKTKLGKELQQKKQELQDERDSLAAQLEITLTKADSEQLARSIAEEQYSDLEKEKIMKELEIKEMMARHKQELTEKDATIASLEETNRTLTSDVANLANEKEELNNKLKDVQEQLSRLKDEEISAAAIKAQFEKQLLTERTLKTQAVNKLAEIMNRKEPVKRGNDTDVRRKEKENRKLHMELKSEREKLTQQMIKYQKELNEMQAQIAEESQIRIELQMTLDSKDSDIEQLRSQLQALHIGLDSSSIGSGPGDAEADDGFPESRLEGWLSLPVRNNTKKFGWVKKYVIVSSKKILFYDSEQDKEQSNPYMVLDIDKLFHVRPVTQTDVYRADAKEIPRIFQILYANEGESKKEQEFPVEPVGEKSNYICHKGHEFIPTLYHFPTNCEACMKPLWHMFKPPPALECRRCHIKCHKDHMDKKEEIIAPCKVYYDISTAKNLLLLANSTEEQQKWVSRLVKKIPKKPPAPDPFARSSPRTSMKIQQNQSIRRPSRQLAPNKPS
Usually inhibition stands for the drop in the measured response relative to a control, in per cent. For the compound `CC(C)n1c(NCc2c[nH]c3ccccc23)nc2ccccc21`, the inhibition is 2.4%.
In the case of `COc1ccc(N2C(=O)C3CCCN3C2c2cccs2)cc1` (stereo not given) it was -2.8%.
As to `NC(=O)C1CCN(C2OC(=O)c3ccccc32)CC1` (stereo not given), the inhibition is 7.4%.
For the compound `CC(=O)N1CSCC1C(=O)O` (stereo not given), the inhibition is 2.3%.
The value for `O=C(Nc1nc(-c2ccncc2)cs1)C1COc2ccccc2O1` (stereo not given) was 114% (active); that for `COc1cccc(N(CC(=O)NC2CCCC2)C(=O)Cn2nnc(-c3ccc(C)cc3)n2)c1` was -2%.
The value for `Cc1ccc(S(=O)(=O)N2CCCC2C(=O)NCc2ccco2)cc1` (stereo not given) was -1.2%; that for `C[C@H](NC(=O)NCCc1ccccc1)C(=O)O` was 4.7%; that for `Cc1ccc(C(=O)NCC2CCCO2)o1` (stereo not given) was 4.3%.
For `O=C(NCc1ccco1)c1cnn2c(C(F)(F)F)cc(-c3ccco3)nc12`, the inhibition is 12.9%.
`Cc1noc(C)c1S(=O)(=O)N1CCCC(C(=O)Nc2nccs2)C1` (stereo not given): the inhibition is 3.5%.
Turning to `Cc1cccc(OCc2nnc(SCC(=O)N3CCN(C(=O)c4ccco4)CC3)n2C)c1C`, the inhibition is 3.2%.
In the case of `COc1cc2c(cc1NC(=O)CN1CCN(S(=O)(=O)c3ccc(F)cc3)CC1)oc1ccccc12` it was 3.5%.
With `CC(C)Cc1ccc(S(=O)(=O)N2CCN(C(=O)c3ccco3)CC2)cc1`, the inhibition is 8%.
With `Cc1cccc(NC(=O)CSc2nnc(CCCCCNC(=O)OC(C)(C)C)o2)c1C`, the inhibition is 3.8%.
Turning to `CCCCCCn1c(SCC(=O)c2ccccc2)nc2c1c(=O)[nH]c(=O)n2C`, the inhibition was 6.3%.
`CC1Cc2ccccc2N1C(=O)CSc1nnc(-c2ccc(S(=O)(=O)N3CCCCC3)cc2)o1` (stereo not given): the inhibition was -4.4%.
In the case of `CCCc1nc(SCC(=O)Nc2ccccc2OC)c2c(=O)n(C)c(=O)n(C)c2n1`, the inhibition was 1.6%.
In the case of `O=P(c1ccc2c(c1)OCCO2)(N1CCOCC1)N1CCOCC1` it was -3.2%.
With `CCCCN(C)C(=O)c1ccc2c(c1)N(CC)C(=O)c1ccccc1S2(=O)=O`, the inhibition was -4.8%.
The value for `CCn1c(SCC(=O)Nc2cc(C)c(Cl)cc2OC)nnc1-c1ccco1` was 3.2%.
The value for `CC(C)NS(=O)(=O)c1ccc(CCC(=O)N2CCOCC2)cc1` was 1.3%.
The value for `Cc1ccc2[nH]c(=O)c(COC(=O)c3ccccn3)cc2c1` was 6.5%.
With `Cc1oc(CC(C)C)c(CN2CCCC2)c1C(=O)O`, the inhibition is 0.9%.
The value for `Cc1ccccc1CSCC(=O)NC(=O)NC(C)(C)C` was 4.6%.
Consider `O=C(CSc1nnc(-c2cccnc2)n1Cc1ccco1)c1ccc(Cl)cc1`, for which the inhibition was 2.8%.
With `Cc1cc(NC(=O)CSCc2nc(-c3cccc(Cl)c3)oc2C)no1`, the inhibition was 3.5%.
In the case of `COc1ccc(N2CC(C)Cn3c2nc2c3c(=O)n(Cc3ccccc3F)c(=O)n2C)c(OC)c1` (stereo not given) it was -0.2%; in that of `O=C(CN1CCOCC1)Nc1cc(Cl)ccc1Cl`, 2.5%.
The value for `CSc1ccc(NC(=O)N2CC(C)OC(C)C2)cc1` (stereo not given) was 6.5%.
In the case of `COc1ccc(N2C(=O)CC(N3CCC(C(N)=O)CC3)C2=O)cc1` (stereo not given) it was -1.8%; in that of `O=C(CSc1ncccn1)NCCc1ccccc1`, 6.2%.
In the case of `CC(=O)Cc1nsc(NC(=O)c2ccc(COc3ccc(C)cc3)o2)n1`, the inhibition is 2.4%.
For `O=C(NCc1ccco1)C1CCCN(S(=O)(=O)c2cnc[nH]2)C1` (stereo not given), the inhibition is 3.2%.
In the case of `CCN(CC)C(=O)CSc1nnc(-c2ccc(S(=O)(=O)NCc3ccccc3Cl)cc2)o1` it was 1.9%; in that of `Brc1cnc(N2CCCC2)nc1N1CCCCC1`, 2%; in that of `OCCNCCCCOc1ccccc1F`, 5.9%.
In the case of `CCN(CC)CCN1C(=O)C(=O)/C(=C(/O)c2ccc(OC)c(OC)c2)C1c1ccccn1` (stereo not given) it was 1.6%; in that of `CCOCCCNC(=O)c1c[nH]c2cc(C)ccc2c1=O`, -0.3%.
The value for `CCNS(=O)(=O)c1ccc(NC(=O)Nc2cccc(OC)c2)cc1` was 2.5%; that for `CCn1c(=N)n(CC(=O)c2cccc(OC)c2)c2ccccc21` was -1.1%.
On to `Cc1ccc(O)c(NC(=O)COc2cc(C)ccc2C)c1`, for which the inhibition is 3.2%.
As for `O=C(CSc1nnc(-c2ccco2)n1Cc1ccccc1)NC(=O)NCc1ccco1`, the inhibition is 5.5%.
In the case of `CCCCCC(=O)Nc1ccc2oc(-c3ccncc3)nc2c1` it was 22.3% (active); in that of `COc1ccc2[nH]c3ccc(OC)cc3c2c1`, 5.6%; in that of `Cc1cc(Nc2ccccc2)n(CCC#N)n1`, 4.6%.
Regarding `CS(=O)(=O)N(Cc1nc2sc3c(c2c(=O)[nH]1)CCCC3)C1CCCCC1`, the inhibition was -12.6%.
In the case of `O=CN1CCN(C2CC(=O)N(c3ccc4c(c3)OCO4)C2=O)CC1` (stereo not given) it was 7%; in that of `O=C(Nc1nc(-c2ccc3c(c2)OCO3)cs1)c1ccncc1`, -1.2%.
The value for `O=C(CN(Cc1ccccc1)C(=O)c1ccc2c(c1)OCCO2)NCc1ccc2c(c1)OCO2` was 5.9%.
In the case of `c1ccc2c(NCC3CCCO3)nc(-c3ccncc3)nc2c1` (stereo not given) it was 5.5%; in that of `NC(=O)Cn1c(=O)oc2ccccc21`, -2%; in that of `COc1ccc(-n2c(SCC(=O)Nc3ccc4c(c3)OCO4)nnc2C(C)N2CCCCC2)cc1` (stereo not given), 1%.
Turning to `CCSc1nc(=S)n(CC)c(C)c1C(C)=O`, the inhibition is 0.9%.
The value for `O=C(CSc1nnc2scc(-c3ccc(F)cc3)n12)NCc1ccco1` was 2.1%; that for `CC(C(=O)N1CCOCC1)N1c2cccc3cccc(c23)S1(=O)=O` (stereo not given) was 11.3%.
`CNC(=O)C1CC(=O)N(Cc2ccc3c(c2)OCO3)C(=Nc2ccc(F)cc2)S1` (stereo not given): the inhibition is -7.4%.
In the case of `Cc1cc(NC(=O)CCC(=O)N(c2cccc(F)c2)C(C(=O)NC2CCCC2)c2ccncc2)no1` (stereo not given) it was 4%; in that of `COC(=O)c1cc(OC)c(OC)cc1NC(=O)C1CCCO1` (stereo not given), 5.6%; in that of `Cc1c(NC(=O)C(C)OC(=O)c2cc3c4ccccc4n(C)c3s2)c(=O)n(-c2ccccc2)n1C` (stereo not given), 5.5%.
Regarding `O=S(=O)(Nc1ccccn1)c1ccc(Oc2ccccc2)cc1`, the inhibition was -6.5%.
With `O=[n+]1c2c(n([O-])c3cc(Br)ccc31)CCC2`, the inhibition is -5%.
Regarding `CC(=O)Nc1nonc1-c1nc2ccccc2n1Cc1ccccn1`, the inhibition is 2.3%.
The value for `CCCOC(=O)Cc1c(O)c2ccccc2[nH]c1=O` was 1.5%.
As to `Cc1ccc(S(=O)(=O)c2nc(NCCCn3ccnc3)sc2Cl)cc1`, the inhibition was 1.7%.
